# The supplement of paper PMC13380429
# Values without a mark were called inactive.
# Test system: Vero E6 infected with SARS-CoV-2
# Experiment: inhibition of SARS-CoV-2 cytopathic effect; higher = more antiviral protection, active = above 15
# Conditions: 48 h
Structure (SMILES),inhibition of SARS-CoV-2 cytopathic effect (1 nM) [%],inhibition of SARS-CoV-2 cytopathic effect (8.33 nM) [%],inhibition of SARS-CoV-2 cytopathic effect (100 nM) [%],inhibition of SARS-CoV-2 cytopathic effect (833.33 nM) [%],inhibition of SARS-CoV-2 cytopathic effect (10000 nM)
CCN(Cc1ccc(Cl)nc1)/C(=C/[N+](=O)[O-])NC [nitenpyram],0.79,-0.17,-0.29,-1.84,1.08%
O=c1[nH]nc2c3c(cccc13)N=C(CN1Cc3ccccc3C1)N2,0.7,-0.79,0.78,0.24,1.13%
COc1cc(C(=O)NCC2(N(C)C)CCCC2)cc(OC)c1OCc1ccccc1,0.5,4.04,5.81,-2.21,-8%
C=CC(=O)Nc1cccc(Nc2nc(Nc3ccc(NC4CN(CCF)C4)cc3OC)ncc2C(F)(F)F)c1,0.89,1.87,7.9,-5.81,-24.6%
NC(=O)c1cnc(N[C@@H]2CCCC[C@@H]2N)nc1Nc1cccc(-n2nccn2)c1,-1.26,-0.3,2.11,-0.39,24.4% (active)
Nc1ccn(C[C@@H](CO)OCP(=O)(O)O)c(=O)n1 [cidofovir],-0.38,0.11,-1.45,-1.91,-2.8%
CC(C)c1nc(CN(C)C(=O)N[C@H](C(=O)N[C@@H](Cc2ccccc2)C[C@H](O)[C@H](Cc2ccccc2)NC(=O)OCc2cncs2)C(C)C)cs1 [ritonavir],0.04,0.25,-0.08,3.37,0.85%
CN1C(=O)C(N2CCCCC2)S/C1=C\C(=O)O (stereo not given) [ozolinone],-4.09,0.03,4.18,0.02,-0.02%
CC1(CN2CCC(n3c(=O)[nH]c4ccccc43)CC2)OCc2ccccc2-n2cccc21 (stereo not given) [zaldaride],4.94,-0.44,4.25,-2.81,-4.06%
O=C(CCc1ccc(O)cc1)c1c(O)cc(O)cc1O[C@@H]1O[C@H](CO)[C@@H](O)[C@H](O)[C@H]1O [phlorizin],-2.08,0,-10.3,0.18,1.43%
CO[C@H]1/C=C/O[C@@]2(C)Oc3c(C)c(O)c4c(O)c(cc(O)c4c3C2=O)NC(=O)/C(C)=C\C=C\[C@H](C)[C@H](O)[C@@H](C)[C@@H](O)[C@@H](C)[C@H](OC(C)=O)[C@@H]1C [rifamycin-sv],0.74,1.12,3.4,4.53,2.73%
N[C@@H]1CCCCN(c2c(F)cc3c(=O)c(C(=O)O)cn(C4CC4)c3c2Cl)C1 [besifloxacin],-2.51,1.39,2.41,2.48,2.15%
CNC(=O)c1ccccc1Nc1nc(Nc2ccc(N3CCOCC3)cc2OC)ncc1Cl,-0.14,-2.52,-2.14,-3.76,-10.9%
Nc1nc(N)c2nc(-c3cccc(O)c3)cnc2n1,-0.93,-0.26,0.04,-0.48,-1.39%
C[C@@]12CCc3occc3[C@H]1CC[C@@]13C[C@@H](CC[C@H]12)[C@@](O)(CO)C3 [cafestol],-4.07,-1.86,2,2.62,1.59%
CC(C)(C)NCC(O)c1ccc(O)c(CO)c1 (stereo not given) [albuterol],-4.08,-2.63,-5.03,-4.97,-3.93%
O=C(O)c1c2ccccc2cc2ccccc12 [9-anthracenecarboxylic-acid],-4.6,2.11,0.63,1.03,-2.02%
COc1ccc(S(=O)(=O)Nc2c(C)cc(C)cc2C)cc1,0.3,-0.36,2.29,2.21,0.94%
COc1cnc(NS(=O)(=O)c2ccc(N)cc2)nc1 [sulfameter],-0.38,1.1,0.11,0.46,2.89%
O=c1ccc2cc3ccoc3cc2o1 [psoralen],-1.78,1.39,1.55,0.22,-0.41%

Structure (SMILES),inhibition of SARS-CoV-2 cytopathic effect (1 nM) [%],inhibition of SARS-CoV-2 cytopathic effect (8.33 nM) [%],inhibition of SARS-CoV-2 cytopathic effect (100 nM) [%],inhibition of SARS-CoV-2 cytopathic effect (833.33 nM) [%],inhibition of SARS-CoV-2 cytopathic effect (10000 nM)
NCc1c[nH]c(=S)n1[C@H]1CCc2c(F)cc(F)cc2C1 [nepicastat],-0.64,1.63,2.16,0.6,-0.04%
O=C(NO)c1ccc(O)c(O)c1 [didox],1.58,0.68,1.83,-2.16,-2.13%
CCCC[P+](CCCC)(CCCC)Cc1ccc(NC(=O)[C@H](Cc2ccc3ccccc3c2)N/C(=N/C2CCCCC2)NC2CCCCC2)cc1,-1.29,-0.27,-4.22,-4.62,-2.72%
CCCCOc1cc(C(=O)NCCN(CC)CC)c2ccccc2n1 [cinchocaine],-2.14,-0.71,1.11,3.8,0.77%
CCCCOc1nc(N)c2c(n1)N(Cc1cccc(CN3CCCC3)c1)CC(=O)N2,0.32,2.16,0.03,2.02,1.92%
O=C(O)c1cc(O)c2c3nc4ccccc4oc-3cc(=O)c2n1 [pirenoxine],0.17,3.09,2.36,-0.17,3.17%
O=C(O)C(F)(F)C(F)(F)C(F)(F)C(F)(F)C(F)(F)C(F)(F)C(F)(F)F [ammonium-perfluorocaprylate],2.29,-0.68,0.56,-0.2,-2.3%
C[C@]12C=CC(=O)C=C1CC[C@@H]1[C@@H]2[C@@H](O)C[C@@]2(C)[C@H]1CC[C@]2(O)C(=O)COP(=O)(O)O [prednisolone-sodium-phosphate],-6.31,-10,-8.54,-9.6,-4.78%
CCn1c(=O)/c(=C2\Sc3ccccc3N2C)s/c1=C\c1cccc[n+]1CC,-0.41,2.22,-0.82,-0.9,-6.25%
O=C1c2ccccc2S(=O)(=O)N1CCCCN1CCN(c2ncccn2)CC1 [ipsapirone],4.62,2.92,-3.31,1.74,0.15%
Cc1nn(C)c2nc(NNC(=O)Nc3cc(Cl)nc(Cl)c3)cc(C(C)C)c12,-4.74,-3.45,-2.8,-1.22,1.05%
Cc1c(-c2cnccn2)ssc1=S [oltipraz],1.51,4.72,3.49,5.97,0.75%
COCCOc1ccc(N2CCN(CCn3ncc4c3nc(N)n3nc(-c5ccco5)nc43)CC2)cc1 [preladenant],1.43,0.62,3.21,0.67,2.45%
COc1cc(/C=C/C(=O)N2CCN(CC(=O)N3CCCC3)CC2)cc(OC)c1OC [cinepazide],5.93,5.29,8.11,-1.14,0.17%
Nc1cccc2c(=O)[nH][nH]c(=O)c12 [monosodium-alpha-luminol],-0.8,0.14,-1.27,-0.92,2.06%
CCN1CCN(c2cc(-c3ccc(F)cc3)c3c(n2)CCCCCC3)CC1 [blonanserin],3.34,2.25,-2.9,-0.44,-3.59%
COc1ccc(NS(=O)(=O)c2ccc(N)cc2)nn1 [sulfamethoxypyridazine],3.44,2.28,2.29,3.71,2.16%
O=C(O)[C@H](O)[C@@H](O)[C@H](O[C@@H]1O[C@H](CO)[C@H](O)[C@H](O)[C@H]1O)[C@H](O)CO [maltobionic-acid],-0.69,-2.72,-1.55,-3.61,-1.2%
CCN(CC)CCNC(=O)COc1ccc(OC)cc1 [mefexamide],1.84,2.71,-0.86,-0.89,-2.3%
